D1 PAM: human D1 dopamine receptor positive modulation | HEK293 TREx D1 cells, calcium flux, dopamine EC20 potentiation | potentiation, % at 10 µM | 0.036% of 360,000 active | AID 504651; in the data active means potentiation above about 30%; further: 0% is about no effect
D1 antag: human D1 dopamine receptor antagonism; P21728; HEK293 TREx D1 cells, calcium flux, dopamine EC80; stronger effect = lower value; activity change, negative = inhibition, % at 10 µM; 3.2% of 360,000 active; AID 504652; in the data active means activity change below about -30%; further: on the % scale 0 is the no-effect control and ±100 the full control effect
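HEK293 T-REx cells expressing inducible, force-coupled D1 receptor; no-wash Ca dye, 30–90 min RT. Cmpd → 180 s read at 1 Hz → EC80 DA → 180 s read.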
TRHR agonist: activates the human TRH receptor. P34981. TRHR cells, calcium flux fluo-8, FDSS agonist mode. activation, % at 2 µM. 0.18% of 360,000 active. AID 493084; further: 0% is about no effect
Target sequence (P34981 whole entry, looked up): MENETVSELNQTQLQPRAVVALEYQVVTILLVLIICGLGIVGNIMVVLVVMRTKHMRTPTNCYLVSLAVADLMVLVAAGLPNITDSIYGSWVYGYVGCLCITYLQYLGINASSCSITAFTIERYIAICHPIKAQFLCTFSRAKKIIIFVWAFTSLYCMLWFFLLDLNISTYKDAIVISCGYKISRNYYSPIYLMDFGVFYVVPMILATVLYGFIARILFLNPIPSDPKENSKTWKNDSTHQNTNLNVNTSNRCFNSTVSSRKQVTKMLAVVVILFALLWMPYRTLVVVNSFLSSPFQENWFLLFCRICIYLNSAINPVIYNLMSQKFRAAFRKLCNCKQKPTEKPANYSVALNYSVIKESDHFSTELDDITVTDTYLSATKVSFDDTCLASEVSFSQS
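In this calcium-flux screen, cells bearing human TRHR are dye-loaded with fluo-8, baselined for 10 cycles, then exposed to library compounds; positive kinetic calcium responses during the agonist phase mark hits, with TRH as control.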
TRHR PAM: TRH receptor (human) allosteric enhancement | TRHR cells, fluo-8 calcium fluorescence, EC20 TRH enhancement | enhancement, % at 2 µM | 0.66% of 360,000 active; in the data active means enhancement above about 30%; further: 0% is about no effect
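TRHR-expressing cells loaded with fluo-8 calcium dye were read kinetically (ex 480/em 530) during compound addition, then stimulated with an EC20 of TRH (10 nM final). Enhancement of the Gq-mediated intracellular calcium response was scored.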
D1 ag: human D1 receptor agonism | 1% of 360,000 active | HEK293 T-REx D1 cells, calcium flux, agonist mode | activation, % at 2 µM | P21728; further: 0% is about no effect
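Inducible HEK293 T-REx D1 cells, force-coupled to calcium signalling, were plated at 4000 cells/well with tetracycline and held overnight at 30 C. After no-wash calcium dye loading, compound-evoked calcium rise over 180 s flagged agonists.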
* marks the source's active call; other numbers are inactive results; / = not tested or not shown; ! = not active in a repeat. Most compounds without a hit are left out; they make up all but 4.7% or so of the library. Unless noted, no stated cut-off is given here; in the data, active means activation above about 30%; inactive means the rest.

SMILES | D1 PAM | D1 antag | TRHR agonist | TRHR PAM | D1 ag
C/C(=N\NC(N)=S)C1C2C3CC4C5CC(C42)C1C53 (stereo unspecified) | -4.3 | -6.9 | -0.1 | -3.6 | 3.8
CN(Cc1ccccc1)S(=O)(=O)c1ccc(S(=O)(=O)N(Cc2ccc(F)cc2)C2CCCC2)cc1 | -2.4 | / | -0.4 | -4.5 | -2.6
CC(C)(C)c1ccc(OC(=O)c2cccnc2)cc1 | -5.8 | 4.3 | -0.4 | 5.1 | 42.3*
Cc1ccc(C(O)Cn2nc(C)cc2C)cc1 (stereo unspecified) | -10.4 | -1.1 | -0.2 | 2.6 | 0.4
Cc1ccc(CCNC(=O)c2cnc3c(-c4ccc(F)cc4)c(C)nn3c2C)cc1 | -6.0 | -8.1 | -0.3 | -7.5 | -0.1
COc1ccc(CCC(C)NCc2ccc(Cl)c(Cl)c2)cc1 (stereo unspecified) | -1.6 | 4.2 | 0.4 | 4.2 | 31.7*
Cc1ccc(S(=O)(=O)NC2CC(C)(C)NC(C)(C)C2)cc1C | -6.1 | -22.0 | 0.8 | 7.8 | 0.6
O=C(c1cccc(NS(=O)(=O)c2ccc(F)cc2)c1)N1CCN(c2ccccc2)CC1 | 2.2 | -42.3* | -0.7 | -1.7 | 3.7
CCc1ccccc1NC(=O)c1ccc(CN2C(=O)CCn3nc(C)cc32)cc1 | 1.6 | 5.2 | 0.3 | 4.0 | -0.1
CCCNC(=O)Cn1c(=O)/c(=C\c2ccc(-c3cccc([N+](=O)[O-])c3)o2)s/c1=C\C(=O)C(C)(C)C | -3.4 | 2.1 | 3.6 | 7.0 | 18.8
N/C(=N/O)C(c1ccccc1)c1ccccc1 | 1.1 | -44.2* | 0.7 | 1.2 | 4.5
COc1ccc(OCC(=O)OCC(=O)Nc2ccc3[nH]c(=O)[nH]c3c2)cc1 | 7.1 | 8.4 | -0.1 | 8.3 | 0.5
O=C(COC(=O)/C=C/c1ccc(OC(F)F)cc1)NC1CCCC1 | -6.7 | -28.2 | -0.2 | 3.1 | 0.7
COc1ccc(C(=O)/C=C/c2ccccc2)c(OC)c1 | 2.1 | -11.4 | 0.0 | -1.1 | -4.1
S=C(Nc1ccc(Cl)cc1)NC1CCN(Cc2ccccc2)CC1 | -0.1 | -78.1* | 4.8 | 38.3* | 39.4*
Cc1ccccc1-c1noc(-c2ccc(Cl)cc2)n1 | 4.0 | 14.0 | 1.5 | 2.2 | 4.0
O=c1cc(-c2ccccc2)nc2nc(SCc3ccccc3)[nH]n12 | -6.5 | -32.3* | -0.3 | 1.2 | 1.1
CC(C)(C)OC(=O)N1CCC(c2c(C(=O)Nc3ccc4c(c3)OCCO4)cnn2-c2ccccc2)CC1 | -7.8 | -30.3* | -0.1 | 6.3 | 1.6
O=C(/C=C/c1ccc(F)cc1)Nc1nc2ccccc2[nH]1 | -1.4 | -31.1* | -1.6 | -14.2 | 5.3
CCOc1ccccc1Nc1ncnc2c1cnn2-c1ccc(C)cc1 | 0.6 | -41.0* | -0.2 | -6.1 | -3.0
Cc1ccc(NC(=O)CCCn2c(=O)c3cccn3c3cccnc32)c(Cl)c1 | 0.4 | 5.5 | -0.3 | 10.1 | 1.7
CCN(CCO)Cc1csc2ccc(C(C)(C)C)cc12 | -11.8 | -81.7* | -0.8 | -0.3 | 19.3
COc1ccc(N2CCN(C(=O)c3ccc(-c4nc(COc5ccccc5)c(C)o4)cc3)CC2)cc1 | -2.3 | -0.4 | 0.9 | -4.3 | -0.1
Cc1ccc(-n2nc(CO)c(C(=O)NCCCCc3ccccc3)n2)cc1 | 2.6 | -1.8 | 1.5 | -1.5 | 13.4
COc1ccc(OC)c(NC(=O)Cc2c(C(=O)O)[nH]c3ccc(Cl)cc23)c1 | -3.8 | -12.8 | -0.7 | 1.9 | 1.6
SMILES | D1 PAM | D1 antag | TRHR agonist | TRHR PAM | D1 ag
Cc1ccc2nc3sc(C(=O)Nc4ccc(N5CCOCC5)cc4)c(N)c3cc2c1 | -8.0 | -22.0 | 4.3 | 0.7 | 38.7*
CCOc1ncccc1C(=O)OCC(=O)Nc1ccc(S(=O)(=O)N2CCCC2)cc1 | -3.8 | -56.2* | -0.2 | -3.2 | 4.3
COc1ccc(C(=O)Nc2ccc(Nc3ccccc3)cc2)cc1[N+](=O)[O-] | -2.0 | -18.7 | 1.1 | -1.4 | 5.0
COc1ccc(/C=N/n2c(-c3cc(C)[nH]n3)n[nH]c2=S)cc1 | 3.5 | -0.6 | -0.9 | 1.2 | 2.1
Cc1ccc(C(CC(=O)c2ccc(Cl)cc2)C(=O)O)cc1 (stereo unspecified) | -2.5 | 12.9 | 0.1 | 1.0 | 2.2
C=CCSC1=N/C(=C\c2cccnc2)C(=O)N1c1ccc(OC)cc1 | -11.3 | -53.7* | 0.2 | 7.9 | 3.6
Clc1ccccc1CSc1nnc(Cn2cnc3ccccc32)n1-c1ccccc1 | 0.1 | -82.3* | -0.5 | 3.8 | 2.3
CCC(C)[C@H](NC(=O)Nc1cccc(Cl)c1)C(=O)O (stereo partly specified) | -1.6 | -11.7 | 0.4 | -11.9 | 31.0*
CCN(CC(=O)Nc1ccc(NC(C)=O)cc1)C(=O)/C=C/c1c(C)nn(-c2ccc(F)cc2)c1C | -0.3 | -4.2 | -1.0 | 3.7 | 0.6
COC(=O)c1ccc(CSc2nc3ccncc3n2Cc2ccc(F)cc2)cc1 | 0.8 | 4.1 | 0.1 | 2.4 | 0.9
COc1ccc(CCCc2nnc(SCC(=O)Nc3ccc(F)cc3)o2)cc1C | -5.2 | -50.0* | -0.7 | 3.1 | 1.4
Cc1ccc(NC(=O)C2CCN(S(=O)(=O)c3cccs3)CC2)cc1 | -11.4 | -37.4*! | 0.2 | -0.9 | 22.4
CC(NC(=O)Nc1cccc([N+](=O)[O-])c1)(C(F)(F)F)C(F)(F)F | 1.6 | -35.6* | 0.9 | 2.8 | 26.3
CCCc1nnc(NC(=O)Cc2coc3c(C)c(C)ccc23)s1 | -2.4 | 6.8 | -0.4 | -4.2 | -0.7
COC(=O)C1=C(C)N(Cc2ccccc2)C(=NCC2CC2)N[C@H]1c1ccc(Br)cc1 | -7.0 | -79.9* | 4.9 | 31.5* | 15.4
Cc1ccc2cc(COC(=O)c3cccc([N+](=O)[O-])c3)c(=O)[nH]c2c1 | -7.2 | -33.7* | 0.1 | -9.1 | 1.3
Cc1ccc(N(Cc2cccs2)C(=O)c2ccccc2[N+](=O)[O-])cc1 | -0.1 | 10.4 | -0.1 | -2.5 | 3.1
O=C(NCCOc1ccc(F)cc1)C1CCC(=O)N(CCN2CCOCC2)C1 (stereo unspecified) | -4.9 | -53.0* | 0.8 | -3.1 | -0.1
Cc1cc2c(s1)c1cnn(Cc3ccc(-n4cncn4)cc3)c(=O)c1n2C | -3.4 | 4.8 | -1.0 | 9.0 | 0.7
Cc1ccc(C)c(N2CCN(CCCNC(=O)C3COc4ccccc4C3)CC2)c1 (stereo unspecified) | -0.1 | -26.1 | 1.3 | -5.8 | 63.3*
CC(=O)Nc1ccc(CN2CCN(C3CCCCC3)C(CCO)C2)cc1 (stereo unspecified) | -4.0 | -6.5 | 0.5 | 7.4 | 35.8*
S=c1[nH]nc(COc2ccccc2)n1/N=C/c1ccncc1 | 0.5 | / | 0.1 | -3.7 | -1.9
Cc1ccc(C2=CC(=O)C[C@H](c3ccc4c(c3)OCO4)C2)cc1 | -0.8 | / | -0.3 | -1.5 | -0.2
CC(=O)N1CCN(C(=S)NC(=O)c2ccc(S(=O)(=O)N3CCOCC3)cc2)CC1 | -6.8 | -31.4* | -0.1 | -10.9 | 3.0
O=C(OC1CCCCC1=O)c1ccc(S(=O)(=O)Nc2ccccc2)cc1 (stereo unspecified) | 1.6 | -9.8 | 1.3 | 12.6 | 35.3*
